Results on 13 compounds are retold here after PubChem BioAssay.

The nature of test [1]: resazurin metabolic signal in HepG2 cells – cell-based, resazurin fluorescence, 24 h, PK04 Diversity Set, profiling panel (AID 1172). Also: test concentration not given here. Conditions: HepG2 viability, higher = more signal.
A short description of test [2]: budding yeast growth changes without added modifier – OD600, strain BY4716, 24 h, basal condition, primary screen (AID 1173). Conditions: S. cerevisiae BY4716 growth, OD600, 24 h; higher = more signal, called active from +8 up or from −8 down.
Test [3] can be described thus: viability profiling in MM1S myeloma cells – cell-based, resazurin fluorescence, basal, 24 h, PK04 Diversity Set, profiling panel (AID 1174).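 Also: MM1S multiple myeloma cell line; test concentration not given here.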 The note with it: higher = more signal, called active from +8 up or from −8 down.
Test [4] has as its target Dihydroorotate dehydrogenase (quinone), mitochondrial (Plasmodium falciparum (isolate 3D7)) (UniProt Q08210). The test is described as follows: inhibition of P. falciparum DHODH – biochemical, C-terminal His tag, absorbance 600 nm, primary screen (AID 1175).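 Also: recombinant parasite enzyme with a five histidine tag at its C terminus; test concentration not given here.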 Conditions: PfDHODH enzyme, DCIP absorbance 600 nm; higher = more signal, called active from +8 up or from −8 down.

Test [5] in a line: inhibition of PAO1 biofilm formation – strain PAO1, LB-PBS medium, absorbance 600 nm, primary screen (AID 1176). Also: test concentration not given here. The note with it: P. aeruginosa PAO1 growth/biofilm, A600, 12 h; higher = more signal.
Test [6] can be described thus: growth modulation of vineyard yeast isolate – strain RM11-1a, OD600, basal, 24 h, primary screen (AID 1177).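 Also: cultures grown under basal conditions with no added stressor; test concentration not given here.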 Conditions: S. cerevisiae RM11-1a growth, OD600, 24 h; higher = more signal, called active from +8 up or from −8 down.
The nature of test [7]: growth of efflux-deficient E. coli DRC39 – strain DRC39, OD650, 24 h, E. coli filamentation inducers, primary screen (AID 1178).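 Also: growth measured as culture turbidity by optical density at 650 nm; test concentration not given here.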 The note with it: E. coli DRC39 acrAB, higher = more signal, called active from +8 up or from −8 down.
A short description of test [8]: growth of efflux-deficient E. coli DRC39 – strain DRC39, OD650, 48 h, E. coli filamentation inducers, primary screen (AID 1179).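 Also: screen aims at cell division blockers that make cells filament.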 The note with it: E. coli DRC39 delta-acrAB growth, higher = more signal, called active from +8 up or from −8 down.
The nature of test [9]: viability profiling in RPMI8226 myeloma cells – cell-based, resazurin fluorescence, basal, 24 h, PK04 Diversity Set, profiling panel (AID 1180).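 Also: RPMI8826 multiple myeloma cell line at 5000 cells per well; test concentration not given here.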 Conditions: higher = more signal.
Test [10] has as its target E3 ubiquitin-protein ligase XIAP (Homo sapiens) (UniProt P98170). The test is described as follows: small molecules binding XIAP protein – biophysical, small-molecule microarray, fluorescence 635 nm, primary screen (AID 1181).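 Also: score merges 667 nm emission and signal to noise over triplicate slides.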 The note with it: higher = more signal.

Active and inactive are the calls of the source. Unless noted, no rule for the calls is given here.

Sequence of E3 ubiquitin-protein ligase XIAP (Homo sapiens) (P98170 whole entry, looked up): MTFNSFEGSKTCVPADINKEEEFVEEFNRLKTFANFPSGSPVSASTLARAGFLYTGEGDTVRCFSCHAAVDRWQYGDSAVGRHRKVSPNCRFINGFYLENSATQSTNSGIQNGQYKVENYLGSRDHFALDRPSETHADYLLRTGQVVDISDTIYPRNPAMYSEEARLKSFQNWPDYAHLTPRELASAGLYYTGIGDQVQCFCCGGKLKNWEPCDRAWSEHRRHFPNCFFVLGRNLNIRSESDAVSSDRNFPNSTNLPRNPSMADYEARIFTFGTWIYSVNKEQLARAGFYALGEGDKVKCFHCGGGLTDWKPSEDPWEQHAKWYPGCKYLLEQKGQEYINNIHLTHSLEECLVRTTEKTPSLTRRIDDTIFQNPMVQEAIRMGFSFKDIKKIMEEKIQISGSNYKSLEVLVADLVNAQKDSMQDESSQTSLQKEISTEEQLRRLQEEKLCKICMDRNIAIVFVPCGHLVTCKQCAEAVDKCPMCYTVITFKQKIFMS
Sequence of Dihydroorotate dehydrogenase (quinone), mitochondrial (Plasmodium falciparum (isolate 3D7)) (Q08210 whole entry, looked up): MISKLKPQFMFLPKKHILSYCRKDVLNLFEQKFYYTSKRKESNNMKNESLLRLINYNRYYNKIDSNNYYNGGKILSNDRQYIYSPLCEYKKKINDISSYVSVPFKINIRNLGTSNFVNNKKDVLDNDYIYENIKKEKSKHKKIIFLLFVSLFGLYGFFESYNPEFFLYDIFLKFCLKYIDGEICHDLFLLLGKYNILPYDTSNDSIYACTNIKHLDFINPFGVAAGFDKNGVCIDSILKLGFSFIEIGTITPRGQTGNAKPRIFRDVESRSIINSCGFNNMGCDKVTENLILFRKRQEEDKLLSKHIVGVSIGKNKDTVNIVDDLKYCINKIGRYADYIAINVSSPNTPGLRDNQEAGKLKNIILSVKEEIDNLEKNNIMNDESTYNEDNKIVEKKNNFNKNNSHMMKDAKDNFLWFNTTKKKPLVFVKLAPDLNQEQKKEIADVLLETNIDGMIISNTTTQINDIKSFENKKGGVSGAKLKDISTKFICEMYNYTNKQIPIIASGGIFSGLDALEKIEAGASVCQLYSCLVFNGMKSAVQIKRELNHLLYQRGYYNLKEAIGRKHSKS

Turning to `COC(=O)CC=C[C@@H](C)[C@@H](C=NO[C@H](C)c1cn([C@H](CO)Cc2ccccc2)nn1)OC`, the z-score in [1] is 0.167; in test [2] it was -0.285 (inactive); in test [3] it was -0.242 (inactive); in [5], 0.368 (inactive); in test [6], -0.212 (inactive); in [7], 0.0343 (inactive). For the same compound, the z-score in test [8] was -0.265 (inactive); in test [9], 0.261. Further, the figures for the composite z-score in test [4] and in test [10] were -0.184 (inactive) and -0.142, respectively.
Consider `O=c1n(Cc2cc3c(cc2Cl)OCO3)c(=O)n2n1CC[C@@H]1C(=NOC[C@@H](O)COCc3ccco3)[C@H]3O[C@H]3[C@@H](O)[C@@H]12`, for which the z-score was -0.0975 in test [1]; 0.919 (inactive) in [2]; -0.316 (inactive) in test [3]; 0.471 (inactive) in test [5]; 0.716 (inactive) in test [6]; -0.133 (inactive) in test [7]. Further, the values for the z-score in test [8] and in [9] were -0.527 (inactive) and -0.614, respectively. The composite z-score was 0.634 (inactive) in test [4] and -0.0252 in test [10].
With `CCOC(=O)C1=NO[C@]2(C=C(Br)C3(OCCCO3)[C@H]3O[C@H]32)C1`, the z-score in test [1] is -0.706; in test [2], -0.175 (inactive); in test [3], -0.734 (inactive); in [5], -0.646 (inactive); in test [6], -0.847 (inactive); in test [7], 0.336 (inactive). Besides, the figures for the z-score in [8] and in test [9] were 0.645 (inactive) and -0.549, respectively. Besides, the composite z-score is -0.671 (inactive) in [4] and 0.201 in [10].
With `CC(=O)Nc1ccc([C@@H]2N[C@H](C(=O)O)CC[C@H]2C)cc1`, the z-score in test [1] was 0.219; in [2], -0.236 (inactive); in [3] it was -0.106 (inactive); in test [5], 0.557 (inactive); in test [6], 0.237 (inactive); in test [7], 0.909 (inactive). In addition, the z-score in [8] is 0.781 (inactive); in test [9], -0.625. The values for the composite z-score in [4] and in [10] were 0.0947 (inactive) and -0.0445, respectively.
Take `O=C(NN=C1C[C@@H](O)[C@@H](O)[C@@H]2[C@@H]3C(=O)N(Cc4ccccc4)C(=O)[C@@H]3CC[C@@H]12)OCc1ccccc1`: the z-score in test [1] is 0.348; in [2] it was -1.17 (inactive); in [3] it was 0.0873 (inactive); in test [5], 0.352 (inactive); in test [6], -0.139 (inactive); in test [7], 0.851 (inactive). The z-score in test [8] is 0.279 (inactive); in [9], 0.131. The composite z-score in test [4] is -1.65 (inactive); in [10] it was -0.0344.
With `CO[C@H](C1CCCCC1)[C@H](C)C=CCC(=O)OCCCc1ccccc1`, the z-score in test [1] was 0.159; in test [2] it was 0.878 (inactive); in test [3], 0.227 (inactive); in test [5], -0.315 (inactive); in test [6] it was 1.63 (inactive); in test [7], -0.778 (inactive). In addition, the z-score in test [8] was -0.417 (inactive); in test [9] it was -0.0411. In addition, the composite z-score in [4] was 0.503 (inactive); in [10] it was -0.193.
For the compound `CCOC(=O)CCN1C(=O)[C@H]2[C@H]3[C@H](O)[C@H](O)CC(=NNC(=O)OCc4ccccc4)[C@@H]3CC[C@H]2C1=O`, the z-score was -0.921 in test [1]; 0.192 (inactive) in [2]; -0.931 (inactive) in [3]; -0.331 (inactive) in test [5]; 0.116 (inactive) in test [6]; 0.655 (inactive) in test [7]. The z-score in [8] was 0.84 (inactive); in test [9], -0.663. Moreover, the figures for the composite z-score in test [4] and in [10] were 0.203 (inactive) and 0.154, respectively.
As to `O=C1[C@H]2[C@H]3[C@H](O)[C@H](O)CC(=NOCc4ccccc4)[C@@H]3CC[C@H]2C(=O)N1c1ccc(F)cc1F`, the z-score in [1] was 0.0979; in test [2] it was -0.584 (inactive); in test [3], 0.253 (inactive); in test [5], 0.86 (inactive); in test [6], -2.15 (inactive); in [7], -0.018 (inactive). Moreover, the z-score is -0.714 (inactive) in test [8] and -1.19 in test [9]. For the same compound, the values for the composite z-score in test [4] and in test [10] were -1.42 (inactive) and -0.0563, respectively.
For the compound `Cc1ccc(S(=O)(=O)OC[C@H]2CN3[C@H](c4ccc(Br)cc4)[C@@H](C)CC[C@H]3C(=O)O2)cc1`, the z-score is 0.794 in [1]; -9.35 (active) in [2]; 0.648 (inactive) in [3]; 1.29 (inactive) in test [5]; -1.42 (inactive) in test [6]; 1.31 (inactive) in [7]. Also, the z-score was 0.618 (inactive) in test [8] and 0.521 in test [9]. The figures for the composite z-score in [4] and in test [10] were -0.303 (inactive) and 0.201, respectively.
As to `Cn1c(=O)n2n(c1=O)[C@H]1[C@H](O)[C@@H]3O[C@@H]3C(=NOCc3ccccc3)[C@H]1CC2`, the z-score is 0.0287 in [1]; 0.0108 (inactive) in [2]; -0.189 (inactive) in test [3]; -0.0242 (inactive) in test [5]; -0.186 (inactive) in test [6]; -0.289 (inactive) in test [7]. The z-score is -0.265 (inactive) in test [8] and -0.336 in test [9]. The composite z-score in test [4] is -1.08 (inactive); in test [10] it was -0.222.
As to `COc1ccc(O[C@H]2C=C[C@@H](c3ccccc3)O[C@@H]2CON=C(C)CCN2CCc3nc(-c4ccccc4)c(-c4ccccc4)cc3C2)cc1`, the z-score in test [1] is 0.449; in test [2] it was -0.606 (inactive); in test [3], -0.159 (inactive); in test [5] it was 0.135 (inactive); in test [6], 1.21 (inactive); in test [7], -0.166 (inactive). Besides, the z-score is -1.89 (inactive) in test [8] and 0.382 in [9]. Besides, the results for the composite z-score in test [4] and in test [10] were 0.503 (inactive) and -0.0536, respectively.
`COC(=O)NCC=Cc1nc(CCCO)co1`: the z-score is -0.0091 in test [1]; 0.41 (inactive) in test [2]; -0.295 (inactive) in [3]; -0.245 (inactive) in test [5]; 0.414 (inactive) in [6]; 0.107 (inactive) in test [7]. The z-score in test [8] is 0.438 (inactive); in test [9] it was -0.626. Besides, the composite z-score in test [4] is -0.706 (inactive); in test [10], -0.117.
In the case of `CCc1cc2c(nc1CC)CCN(CCC(C)=NO[C@H](C)c1cn([C@H](CO)Cc3ccccc3)nn1)C2`, the z-score was -0.605 in test [1]; -0.0397 (inactive) in test [2]; -0.376 (inactive) in test [3]; -0.503 (inactive) in test [5]; -0.0857 (inactive) in [6]; -1.4 (inactive) in test [7]. In addition, the z-score in [8] was -1.17 (inactive); in test [9], -0.162. Also, the composite z-score in test [4] is 1.07 (inactive); in test [10], 0.204.
